From PubChem BioAssay AID2566 (National Center for Advancing Translational Sciences (NCATS), 2010) come the findings set out here.

Several values for one entry are separate records, joined by “and”; a condition that tells them apart may be missing. Identical values can stand only once. Inconclusive results are not listed. Activity calls are given as the source filed them.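 How the source made its calls: active means compound that pushes labeled neuropeptide S off its receptor in a binding test; inconclusive means all other tested compounds; inactive means none, nothing was called inactive.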

Chain of Neuropeptide S receptor (Homo sapiens) (Q6W5P4 whole entry, looked up): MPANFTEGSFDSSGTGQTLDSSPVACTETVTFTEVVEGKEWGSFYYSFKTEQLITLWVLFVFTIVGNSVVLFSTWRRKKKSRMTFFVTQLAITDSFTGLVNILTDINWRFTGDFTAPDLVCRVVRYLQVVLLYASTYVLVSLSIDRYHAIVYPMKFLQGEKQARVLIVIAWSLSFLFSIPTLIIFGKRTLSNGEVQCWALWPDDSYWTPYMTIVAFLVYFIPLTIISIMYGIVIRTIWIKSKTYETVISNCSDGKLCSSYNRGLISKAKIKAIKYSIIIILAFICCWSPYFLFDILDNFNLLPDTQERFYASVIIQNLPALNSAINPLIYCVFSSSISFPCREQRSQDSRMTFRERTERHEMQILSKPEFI

In the test the target is Neuropeptide S receptor (Homo sapiens) (UniProt Q6W5P4). Nature of the test: Confirmation Concentration-Response Assay for Antagonists of the Neuropeptide S Receptor: Radioligand Displacement, SAR for Probe. Particulars: CHO-hNPSR, [125I]Y10-NPS displacement, 1.5 h. From the text:
NIH Chemical Genomics Center [NCGC] NIH Molecular Libraries Probe Production centers Network [MLPCN] MLPCN Grant: X01-DA026210-01 Assay Submitter (PI): Heilig, Markus Alexander NCGC Assay Overview: Neuropeptide S receptor (NPSR), previously known as GPR154, is a recently de-orphanized G protein coupled receptor. Its endogenous ligand is the 20 amino acids peptide Neuropeptide S (NPS). […] NPS and its receptor are found in various tissues. Specifically they are highly expressed in brain areas that have been implicated in modulation of arousal, stress and anxiety. Central administration of NPS in mice produces an unusual profile of activity by inducing wakefulness and arousal, while at the same time suppressing anxiety. Therefore, NPSR may represent a novel drug target for the treatment of sleep and anxiety disorders. As one method of confirming the specific activity of compounds active in the primary screen (AID 1461), we developed an assay to measure the displacement of radio-labeled native ligand, NPS, from its receptor in vitro.
The assay was carried out as described (Xu et al. (2004) Neuron, 43: 487-497) with minor modification. Y10-NPS labeled with 125I was bought from NEN Perkin Elmer (Boston, MA). CHO cells stably expressing human NPSR were seeded into 24-well plates and cultured until reaching 90-95% confluency. Cells were washed with 1ml PBS once and then incubated with radioligand with or without compounds or in DMEM medium containing 0.1% bovine serum albumin at 20C for 1.5 hr. Increasing concentrations of compounds or unlabeled human NPS were used to compete with 0.15 nM [125I] Y10-NPS. Nonspecific binding was determined in the presence of 1 uM unlabeled human NPS. Cells were washed twice with cold PBS and lysed with 1 N NaOH. Bound radioactivity was counted in a liquid scintillation counter.
As for `O=C1OC(c2ccccc2)(c2ccccc2)N2CCN(C(=O)NCc3ccc(F)cc3)CC12` (centres undefined), the Potency was 5.93 nM (active). Regarding `CCC(C)(CCN1CCOCC1)N(Cc1cc2ccccc2n(C)c1=O)C(=O)C1CCCCC1` (centres undefined), the Potency is 6.54 nM (active). `N=c1c2c(ccn1-c1ccccc1)Oc1ccc3ccccc3c1C2c1ccccc1` (centres undefined): the Potency is 367 nM (active).

Consider `N#CC1=C(NC=NCc2ccccc2)Oc2ccc3ccccc3c2C1c1ccccc1` (centres undefined), for which the Potency was 322 nM (active). As to `COc1ccc(C2c3c(ncn(CCN4CCOCC4)c3=N)Oc3ccc4ccccc4c32)cc1OC` (centres undefined), the Potency was 256 nM (active) and 190 nM (active). In the case of `CCOC(=O)C1CCCN(c2ncnc3c2oc2ccccc23)C1` (centres undefined) it was 26400 nM (active). Then `COc1cccc(C2c3c(ncn(-c4ccccc4)c3=N)Oc3ccc4ccccc4c32)c1` (centres undefined), with 266 nM (active).

As to `CCOC(=O)CC(=O)Nc1ncnc2c1C(c1ccccc1)c1c(ccc3ccccc13)O2` (centres undefined), the Potency is 616 nM (active). Then `COc1cccc(C2c3c(ncn(CCN4CCOCC4)c3=N)Oc3ccc4ccccc4c32)c1` (centres undefined), with 439 nM (active).
